Only some compounds are listed: those with a hit (about 7.2% of all), similar ones and a draw of the others.
ALR inh = inhibitors of human sulfhydryl oxidase ALR. P55789. purified ALR, DTT oxidation, H2O2 HRP-luminol luminescence. inhibition, % (no concentration beside the values). 3.8% of 290,000 active. AID 485317;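 active = mean replicate inhibition above about 79%, with every replicate also reaching it, limit read from the data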
VLA-4 inh = inhibition in a human VLA-4 binding assay | inhibition, % (about 7 µM as worked out from the volumes in the protocol) | VLA-4 expressing cells, ligand binding flow cytometry | 0.2% of 330,000 active | AID 2557; in the data active = inhibition above about 50%
SUMO Mot1 rescue = blocks SUMOylation pathway, rescuing yeast Mot1-301 growth; S. cerevisiae Mot1-301 growth rescue, ATP luminescence, 38.5C; percent above DMSO median, 100 means doubled; growth rescue, % at 18.8 µM; 1% of 320,000 active;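 active = every valid replicate shows activation above 250% relative to neutral control wells; inactive = the rest, any valid replicate at or below 250%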;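 also: OY570 slx delta 5 strain wells were the positive control but not used for scaling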
AHR activator = activators of human aryl hydrocarbon receptor | P35869 | AHR-responsive luciferase reporter cells, luminescence | activation, % at 5 µM | 2.5% of 320,000 active; in the data active = activation above about 47%;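 also: 0% = vehicle wells and 100% = reference agonist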
Target sequence (P35869 whole entry, looked up): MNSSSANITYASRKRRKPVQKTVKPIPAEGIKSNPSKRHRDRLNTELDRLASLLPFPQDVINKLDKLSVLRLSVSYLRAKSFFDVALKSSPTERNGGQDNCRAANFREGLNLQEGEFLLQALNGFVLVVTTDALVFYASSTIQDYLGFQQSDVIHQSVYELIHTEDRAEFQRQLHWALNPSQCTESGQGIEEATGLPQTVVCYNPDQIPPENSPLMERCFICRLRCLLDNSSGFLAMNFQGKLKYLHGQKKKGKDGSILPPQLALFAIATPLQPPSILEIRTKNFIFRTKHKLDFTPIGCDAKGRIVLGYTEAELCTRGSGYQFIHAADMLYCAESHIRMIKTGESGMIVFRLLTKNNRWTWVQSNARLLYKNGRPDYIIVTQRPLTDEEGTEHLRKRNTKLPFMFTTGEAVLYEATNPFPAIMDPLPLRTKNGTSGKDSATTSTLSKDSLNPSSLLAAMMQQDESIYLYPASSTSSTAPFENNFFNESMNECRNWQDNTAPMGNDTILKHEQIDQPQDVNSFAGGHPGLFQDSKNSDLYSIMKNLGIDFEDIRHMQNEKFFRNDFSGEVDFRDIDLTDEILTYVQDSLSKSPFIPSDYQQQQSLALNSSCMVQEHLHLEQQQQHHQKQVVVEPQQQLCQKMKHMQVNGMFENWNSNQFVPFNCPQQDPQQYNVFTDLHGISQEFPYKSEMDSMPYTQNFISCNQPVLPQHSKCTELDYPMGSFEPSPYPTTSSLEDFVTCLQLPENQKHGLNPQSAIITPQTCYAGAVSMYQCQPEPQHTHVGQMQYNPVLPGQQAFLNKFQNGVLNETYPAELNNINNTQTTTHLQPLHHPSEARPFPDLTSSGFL
Efflux pump inh = antifungal efflux pump inhibition, Nile Red retention; S. cerevisiae Candida pump triplex; inhibition, % at 10 µM; 0.44% of 330,000 active;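 active = plate passing quality check with inhibition over a set limit, or well fluorescence over plate mean plus 4 SD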;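 also: Nile Red retained in pooled yeast measured as flow cytometry median fluorescence; 0% = buffer negative control and 100% = Enniatin B positive control; higher means more Nile Red kept so more efflux inhibition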
Bfl-1 A1 inh = inhibitors of the anti-apoptotic protein A1, read as caspase activation. MEF A1-2A-BIM cells, Caspase-Glo 3/7 luminescence, 3 h; percent of clofoctol response, vehicle zero. 0.066% of 330,000 active. caspase activation, % (no concentration beside the values);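 active = over half of replicate activation scores above 10%, or exactly half above 10 with the replicate mean above 10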
Numbers without * were called inactive; i = inactive; nt = not tested or not shown.

SMILES	ALR inh	VLA-4 inh	SUMO Mot1 rescue	AHR activator	Efflux pump inh	Bfl-1 A1 inh
N#CC1=C(N)n2c(s/c(=C\c3cccs3)c2=O)=C(C#N)C1c1cccs1 (centres undefined)	99*	-21	9	38	0	0
O=C(c1ccnc(Cl)c1)N1CCCC(Nc2ccc(F)cc2)C1 (centres undefined)	29	9	14	-1	0	1
COc1ccc(NC(=O)c2cccnc2)cc1OCC(C)C	1	-8	-10	51*	0	-1
O=C(CSc1nnc2c3ccccc3c3ccccc3c2n1)Nc1ccccc1	-17	3	-23	47*	0	2
CN(C)c1nc(Oc2ccc(/C=N/O)cc2)nc(N(C)C)n1	99*	13	-4	3	0	0
Cc1ccc(C)c(N2CCN(Cc3nnnn3C3CCCCC3)CC2)c1	-2	16	19	5	0	0
CCN(CC)C(=O)CSC(Nc1ccc(F)cc1)=C(C#N)C#N	99*	-2	-11	42	0	0
Cc1ccc(S(=O)(=O)NN2C(=O)/C(=C/c3cccnc3)SC2=S)cc1	96*	7	75	2	0	0
COc1cc(N)c(Cl)cc1Cl	-28	1	-2	1	0	0
Cc1ccc(Nc2cc(C)c3ccc(O)cc3n2)cc1C	88*	21	109	23	0	-1
Cc1c(C(=O)NCc2cccs2)oc2ccc(Br)cc12	4	31	33	8	0	0
CC(=O)Nc1ccc2c(c1)nc1n2CCSC1	99*	-13	-21	-3	-9	1
CCOc1ccc(N/C=C/C(=O)c2ccccc2)c([N+](=O)[O-])c1	-27	7	-25	-11	0	-6
Nc1c(C(=O)NCC2CCCO2)sc(=S)n1-c1ccccc1 (centres undefined)	85*	12	-10	3	0	0
COc1ccc(CNc2nc(NCc3ccc(OC)cc3)n(C(=O)c3ccccc3[N+](=O)[O-])n2)cc1	-10	8	6	1	0	0
COC(=O)c1ccccc1NC(=O)Oc1ccc(C(C)C)cc1	92*	3	4	-3	0	2
Cc1c(OC(C)C(=O)NCC(O)c2ccccc2)ccc2c3c(c(=O)oc12)CCC3 (centres undefined)	6	8	-13	-1	0	-1
CCC(C)[C@H](N)c1nnc(SCC(=O)c2ccc(Cl)cc2)o1 (some centres undefined)	98*	2	-6	-8	0	0
Cc1ccc(C)c(S(=O)(=O)NCc2ccc(C(=O)N3CCCCC3C)cc2)c1 (centres undefined)	-4	nt	-7	-1	0	0
NC(=O)c1c(NC(=O)c2ccc(F)cc2Cl)sc2c1CCC2	93*	12	-6	56*	0	0
Cc1ccc(S(=O)(=O)Nc2c(O)ccc3ccccc23)cc1	88*	-177	0	54*	0	1
c1ccc(Cn2c[n+](Cc3ccccc3)cn2)cc1	nt	-22	-11	-1	0	1
Cc1ccc(N2C(=O)CN(Cc3sccc3C)C2=S)cc1C	nt	1	11	1	0	1
COc1ccccc1C(=O)Nc1cccc(NC(C)=O)c1	-7	10	60	13	0	0
O=S(=O)(NCCS(=O)(=O)N1CCN(c2ccccc2)CC1)c1ccccc1	2	4	5	2	0	0
SMILES	ALR inh	VLA-4 inh	SUMO Mot1 rescue	AHR activator	Efflux pump inh	Bfl-1 A1 inh
Cc1ccc(-c2cc(-c3ccc4c(c3)OCO4)c(C#N)c(N)n2)o1	2	-14	12	75*	0	1
COc1cccc(NC(=O)C(=O)NCCC2CCCCN2S(=O)(=O)c2ccccc2)c1 (centres undefined)	-3	14	22	2	0	-1
Cc1ccsc1C(=O)N(C)CC(=O)N(CC(C)C)c1c(N)n(CC(C)C)c(=O)[nH]c1=O	nt	0	197	-1	0	0
COc1ccc(C2SCC(C(=O)O)N2C(C)=O)cc1 (centres undefined)	-5	2	-1	3	0	1
CCN1CC(c2ccccc2)C(c2ccc(Cl)cc2)=N1 (centres undefined)	95*	-14	17	-3	0	0
O=[N+]([O-])c1ccc(-c2cn(-c3ccccc3)c(=S)[nH]2)cc1	-2	17	-2	47*	0	0
CC(=O)Nc1ccc(NC(=O)COC(=O)Cc2c[nH]c3ccccc23)cc1	83*	-7	9	8	0	0

Assay outcomes deposited in PubChem by several laboratories.
